# In the library only some 1.3% were active in any assay of this set; here they are far more common.
# p53 reactivation – qHTS assay for re-activators of p53 using a Luc reporter. H1299 p53-A138V BP100-luciferase reporter, luminescence, 24 h. Potency, µM (series often up to 92.2 µM), inactives show at the top dose activity change, positive = activation, most hits filed as activators. hit rate 0.063% among 320,000. AID 504706, 2011; note: potency is the fitted concentration of half-maximal effect; % of control where 0% means no effect; nearly all actives have a fitted effect of over 45% in size
#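 p53-null H1299 cells stably carrying temperature-sensitive p53-A138V and a BP100-luciferase reporter were pinned with compounds (4-point, 1:5 series) and held 24 hrs at 37 deg C. Luminescence was read 10 min after detection reagent.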
# IL2 activator – qHTS of IL-2 Activators; hit rate 0.065% among 360,000; IL-2 activation reporter assay, cell-based qHTS; stimulated with anti-CD3/CD4/CD28 beads; in transgenic mouse T cells; activation, % (series mostly up to about 46 µM); in the data active = activation above about 50%; inconclusive = mostly about 30% to 49%; note: 0% is about no effect
#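 Readout is EGFP and DsRed signal by fluorescent plate cytometry after 18 h at 37 degrees C. Transgenic mouse T cells (750/well) received compound for 60 min before bead stimulation (anti-CD3, anti-CD4, anti-CD28); memory T cells served as non-tolerant control.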
# TCR activator – Activators of T cell receptors: qHTS campaign; primary human leukocytes, anti-CD3, IL-2 HTRF, 48 h; Potency, µM (titrated, usually from 9.22 µM), without a hit: at the highest dose activation of IL-2 secretion, actives largely listed as activators; 330,000 tested, under 10 active; AID 504894, 2011; note: % of control where 0% means no effect
#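 Primary human leukocytes were stimulated with a-CD3 beads plus compounds for 48 hr without co-stimulation; secreted IL-2 was quantified by HTRF using a-IL-2-K (europium cryptate) and a-IL-2-d2, excited at 320nm with acceptor emission read at 665nm.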
# Mito fusion yeast – qHTS Assay for Small Molecule Inhibitors of Mitochondrial Division or Activators of Mitochondrial Fusion | S. cerevisiae fusion-defective mutant growth rescue, CellTiterGlo 48 h | Potency, µM (doses to about 46.1 µM), inactives show at the highest dose growth rescue (activation), usual class: activators | hit rate 0.23% among 320,000; note: potency is the fitted concentration of half-maximal effect; % of control where 0% means no effect; nearly all actives have a fitted effect of over 45% in size
#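 Luminescent cell viability in 1536-well qHTS format served as the measure of rescued growth in ts fusion-mutant S. cerevisiae cultured on non-fermentable YPEG for 48 hours at 37C.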
# BRCA1 expr act – qHTS Assay to Identify Small Molecule Activators of BRCA1 Expression | hit rate 1.1% among 380,000 | MCF7-BRCA1-FFLuc reporter, luminescence, 48 h; response scale: scaled: vehicle 0%, 10 µM genistein 100% | Potency, µM (titrated, usually from 46.1 µM), inactives show at the highest dose activation, hits mostly activators | AID 624202, 2012; note: potency is the fitted concentration of half-maximal effect; nearly all actives have a fitted effect of over 80% in size
#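 Luminescence from a BRCA1-driven firefly luciferase in MCF7 cells was the read-out, taken 15 min after substrate addition following 48 h compound exposure at 37 °C. Data were normalized to a 10 microM genistein control and DMSO vehicle.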
# Active calls of the source: *; u = inconclusive; x = not tested or not shown; [ ] = remark or other dose. Unless noted, calls come from the whole dose curve; as a rule, active = well fitted curve in the direction sought with a large enough effect; inconclusive = small, poorly fitted or top-dose-only effect, or another doubt; inactive = no such curve, though single readings can be large; an effect the other way counts as inactive or inconclusive.
SMILES,p53 reactivation,IL2 activator,TCR activator,Mito fusion yeast,BRCA1 expr act
CC1=CC(O)=NS(=O)(=O)O1,x,x,x,x,14.7%
CSc1ccc(/C=C/C(=O)NC(=O)c2ccccc2O)cc1,5.6%,0.1,6.7%,16.8%,12.6µM*
CCN(c1ccccc1)c1nc(N)nc(C#N)n1,x,x,x,x,-16.6%
O=C(Nc1ccc(Br)cc1)c1cnccn1,u,2.9,-6.6%,-0.6%,8.91µM*
CC1=CC(C)(C)N=C(Nc2ccc(C)cc2)S1,u,0.5,5.0%,-10.0%,12.6µM*
O=C(O)c1ccc(CNc2ncnc3nc[nH]c23)cc1,x,x,x,x,0.0%
Cc1ccc(-c2noc(-c3ccc(N4CCCCC4)c([N+](=O)[O-])c3)n2)cc1,x,x,x,x,-0.1%
COc1ccc(S(=O)(=O)Nc2c(C(=O)O)[nH]c3ccccc23)cc1,7.0%,6.7,-2.2%,2.9%,4.2%
C/C(=N/NC(=O)c1cccs1)c1cccc(N)c1,6.7%,-2.0,-3.1%,2.9%,11.2µM*
O=C1N(Cc2ccccc2Cl)c2ccccc2C1(O)c1c[nH]c2ccccc12 (stereo not given),x,x,x,x,-31.1%
Cc1cc(C(=O)N2CCc3c([nH]c4ccccc34)C2c2cccc(Cl)c2)nn1C (stereo not given),3.2%,0.6,3.9%,5.01µM*,-51.2%
O=C1/C(=C/c2cccnc2)CCc2c1[nH]c1ccccc21,12.6%,-3.4,-5.0%,4.4%,u
CCOC(=O)c1cnc(SCc2ccc(C)cc2)nc1N,u,-2.1,5.0%,14.0%,7.08µM*
O=C1/C(=C/c2ccco2)CCc2ccccc21,u,-2.1,0.6%[46.1 µM],-2.6%,35.9%
CCCN1CNc2c(c(=O)[nH]c(=S)n2CCc2cc(C)cc(C)c2)C1,x,x,x,x,-9.8%
COc1ccc(OC(=O)c2cc3ccccc3o2)cc1,-2.9%,-2.2,-3.0%,1.6%,6.3%
O=C(NCCCNC(=O)c1ccco1)c1ccc(Cl)cc1,20.8%,0.6,-7.4%,-0.7%,-1.0%
CC(=O)c1ccc(NC(=O)N2CCc3ccccc3C2)cc1,11.9%,-3.2,-0.7%,-1.1%,11.2µM*
CC1CCCCN1Cc1c(O)ccc2c(=O)c(-c3ccc(Cl)cc3)coc12 (stereo not given),9.3%,0.3,-10.0%,21.9%,10µM*
Cc1cc(=O)oc2cc(OCC(=O)Nc3nnc(C(C)C)s3)ccc12,3.0%,59.6*,-9.9%,-0.3%,-24.8%
Cc1ccc(C(=O)n2nc(C)c(S(=O)(=O)N3CCCCCC3)c2C)cc1,x,x,x,x,9.4%
Cc1cc(=O)oc2cc(NC(=O)c3cc4ccccc4o3)ccc12,28.4%,x,x,2.3%,x
Cc1ccc(-c2nnc(NC(=O)c3ccco3)s2)cc1,u,0.0,-6.8%,13.1%,2.24µM*
C(=C\c1ccnc2ccccc12)/c1ccc(N2CCOCC2)cc1,x,x,x,x,-28.6%
CN(c1ccccc1)S(=O)(=O)c1cccc(NC(=O)c2cc3ccccc3oc2=O)c1,14.8%,-1.4,-1.3%,0.2%,11.2µM*
SMILES,p53 reactivation,IL2 activator,TCR activator,Mito fusion yeast,BRCA1 expr act
O/N=C/c1ccccc1OCc1ccccc1Cl,9.0%,-2.3,-1.0%,-0.6%,-3.8%
C=C(C)CSc1nnc(-c2cccc(Cl)c2)n1N,12.4%,-0.6,0.9%,-2.8%,12.6µM*
CCc1ccc(NC(=O)NC2CCCCCCC2)cc1,u,-1.9,-4.3%,-4.3%,u
Cn1c(SCc2ccccc2[N+](=O)[O-])nnc1-c1cccnc1,u,-1.4,-1.6%,-5.9%,11.2µM*
O=C(CCCc1ccccc1)Nc1ccccn1,2.5%,-1.6,-0.7%,-5.6%,62.7%
O=C(c1ccco1)N1CCCC(Nc2ccc3c(c2)OCCO3)C1 (stereo not given),u,0.4,-5.6%,3.8%,8.91µM*
CC[n+]1c(/C=C/C=C2/N(C)c3ccccc3C2(C)C)sc2ccccc21,x,x,x,-40.0%,x
CC1(C)CCC(=O)N2CC[C@H]3C[C@H](OC(=O)Nc4ccc5c(c4)OCO5)C[C@@H]1[C@H]32,x,-2.9,5.5%,1.7%,11.2µM*
O=C(N/N=C/c1ccc2c(c1)OCO2)C1CC1,u,-4.7,9.1%,-0.4%,7.94µM*
N=C(N)SCCc1ccc(CCSC(=N)N)cc1,x,x,x,20.6µM*,x
O=C(COc1ccc(Cl)cc1Cl)c1ccc[nH]1,u,-2.6,-0.5%,-3.8%,10µM*
COc1cccc2oc3ccc(C#CC4(N)CCCCC4)cc3c(=O)c12,x,-0.3,5.0%,-4.0%,7.94µM*
O=C1C2C=CC=CC2=NC(=S)N1CCN1CCC(=C(c2ccc(F)cc2)c2ccc(F)cc2)CC1 (stereo not given),x,x,x,5.8µM*,x
O=[N+]([O-])c1ccc(Cl)c(S(=O)(=O)/N=C(/Sc2ccc(Br)cc2)c2ccccc2)c1,x,x,x,x,7.6%
Cc1ccccc1OCCSc1nc2ccc(NC(=O)c3cccc(F)c3)cc2s1,x,x,x,x,-18.7%
O=c1oc2ccccc2cc1-c1nnc(NCc2ccco2)s1,u,0.2,-3.7%,-0.3%,4.9%
CC(C)Oc1ccc(CSC(=N)N)cc1,2.9%,-2.3,-5.4%,2.0%,-42.3%
CSCc1ccc(C(=O)N2CCCC(Nc3ccc4c(c3)OCCO4)C2)o1 (stereo not given),12.0%,1.3,6.3%,-3.9%,0.8%
CN(C)c1ccc(/C=C/c2nnnn2-c2ccccc2)cc1,u,0.2,3.7%[46.1 µM],11.7%,3.98µM*
O=c1c2c3c(sc2ncn1/N=C/c1ccccc1)CCCC3,17.4%,1.0,-0.2%[46.1 µM],10.2%,20µM*
CN(C)c1ccnc2sc(C(=O)c3ccc(Br)cc3)c(N)c12,-2.6%,-0.4,-5.7%,-2.6%,71.4%
CCN1C(=O)c2ccccc2S(=O)c2ccc(C(=O)N3CCN(c4ccc(F)cc4)CC3)cc21 (stereo not given),x,x,x,x,7.2%
Cc1ccc(Cl)cc1N1CCN(S(=O)(=O)c2c(C)noc2C)CC1,-0.2%,-1.1,-24.1%,17.8µM*,-31.6%
COC(=O)C1=CC(C(=O)c2cccs2)=NN(c2ccc(OC)cc2)C1C(=O)OC (stereo not given),-10.7%,-2.8,-0.1%[46.1 µM],17.8µM*,-3.5%
COC(=O)C1(C)CN(S(=O)(=O)c2ccc(C)cc2)c2cc(OC)ccc2C1=O (stereo not given),-4.8%,0.1,-4.0%[46.1 µM],14.1µM*,-30.2%
COC(=O)C(Cc1c[nH]c2ccccc12)NC(=O)c1ccc2nc[nH]c2c1 (stereo not given),3.9%,4.8,0.8%,-2.1%,10µM*
CCN1C(=NCc2cccc(Cl)c2)N[C@@H](c2cccc(C(F)(F)F)c2)C(C(=O)OC)=C1C,x,x,x,x,-17.0%
COC(=O)c1cccc(NC(N)=S)c1,17.1%,-0.4,x,-2.9%,5.1%

# From PubChem
